# Measured values from PubChem BioAssay (NCATS).
# Records with an inconclusive call do not appear. Where a call stands in place of a potency, no number is given. Active and inactive are the calls of the source. Calls follow the shape of the dose curve; as a rule, active = well fitted cell-killing curve with a large enough effect; inconclusive = small, poorly fitted or top-dose-only effect; inactive = flat fitted curve, though single readings scatter.
# Assay: Quantitative highthroughput screen to assess conditional lethalithy of NOMO1 cells grown in RPMI1640 with untreated serum (RPMI+s) (AID 1963876); also: nearly all actives have a fitted effect of over 35% in size
# Conditions: NOMO1 AML cells in RPMI+serum, CellTiter-Glo viability, 48 h; series mostly up to 45.8 µM
# Source text: Assay Provider: Jason Cantor Ph.D.
# Department of Biochemistry
# University of Wisconsin-Madison, Madison, WI, USA
# Chemical screening studies have identified drug sensitivities across hundreds of cancer cell lines but most putative therapeutics fail to translate. Discovery and development of drug candidates in models that more accurately reflect nutrient levels in human blood is a major challenge. Here we performed high-throughput screens in conventional versus Human Plasma-Like Medium (HPLM) to identify compounds that were "missed" when screening using the artificial culture condition. Sets of conditional anticancer compounds spanned phases of clinical development and included non-oncology drugs were assessed. […] We also traced conditional phenotypes for several chemotherapeutics to availability of HPLM-specific metabolites and confirmed others for compounds whose reported targets are encoded by nonessential genes. Our findings establish generalizable strategies for exploiting conditional lethality in HPLM to reveal therapeutic candidates and mechanisms of action in cancer cells.
# Described herein are the results of each viability screens against three cell lines: NOMO1 (an acute myeloid leukemia cell line); P12-Ichikawa (a T-cell acute lymphoblastic leukemia); and SEM (a B-cell ALL). Each assay was screened using 3 different cell culture media: homemade human plasma-Like medium with 10% dialyzed fetal bovine serum (HPLM+ds); RPMI1640 with 10% untreated FBS and 5mM glucose (RPMI+s); and RPMI1640 with 10% dialyzed fetal bovine serum and 5 mM glucose (RPMI+ds).
# PROTOCOL TABLE (as described by Inglese J, Shamu CE and Guy RK. 2007)
# SEQUENCE No. (e.g., 1, 2, 3, etc.); […] (e.g., Cells, Incubation, Reagent, etc.); VALUE and DESCRIPTION.
# 1; Cells; 5 uL; white, solid bottom 1536-well Greiner assay plate.
# 2; Compounds; 23 nL; Kalypsis pin tool (Wako USA) equipped with a 1536-well pin head to transfer to the assay plates.
# 3; Incubation; 48 hours; 37C incubation.
# 4; Reagent; 3 uL; CellTiter Glo (Promega).
# 5; Incubation; 5 min, room temperature
# 6; Detection; Luminescence, Viewlux PerkinElmer.
# NOTES (numbers refer to Sequence numbers above)
# 1. Briefly, 5 ul of cell reagent was dispensed using a Multidrop Combi Dispenser. The NOMO1 and SEM cells were plated at 500 cells/well and the P12-Ichikawa line at 1000 cells/well.
# 2. After seeding the cells, 23 nL of MIPE 4.1 library compounds (in DMSO) were added to each plate using a Kalypsys 1536 Pintool dispenser. Bortezomib at final concentration of […] and DMSO were added to each plate as positive and negative controls respectively. For each screen, MIPE 4.1 compounds were added over an eleven-point concentration range […] in 3-fold dilutions.
# 3. Each plate was covered with a stainless steel gasketed lid to prevent evaporation and incubated for 48 hour at 37C, 95% relative humidity, and 5% CO2.
# 4-5. Three microliter CellTilter-GloTM luminescent substrate mix (Promega) reagent was added to the assay plate and incubated at room temperature for 5 min.
# 6. The luminescence signal was measured using a ViewLux (PerkinElmer) multiplate reader with a 2 second exposure time per plate. Data for each compound were normalized as percent viability such that measurements for DMSO and the empty well controls in each plate were defined as 100% and 0%, respectively.
# Potency is read from the fitted curve at half-maximal effect.
row,SMILES,Potency
1,CCOC(=O)Nc1ccc(NCc2ccc(F)cc2)nc1N,inactive
2,CN(C(Cc1ccc(OS(=O)(=O)c2cccc3cnccc23)cc1)C(=O)N1CCN(c2ccccc2)CC1)S(=O)(=O)c1cccc2cnccc12 (stereo not given),inactive
3,CCc1cccc2c3c([nH]c12)C(CC)(CC(=O)O)OCC3 (stereo not given),inactive
4,Oc1cccc(-c2nc(N3CCOCC3)c3oc4ncccc4c3n2)c1,inactive
5,O=C(Nc1cc(Cl)cc2c1[nH]c1cnccc12)c1cccnc1,inactive
6,NC(CO)C(=O)NNCc1ccc(O)c(O)c1O (stereo not given),inactive
7,COc1ccc([C@@H]2CC(=O)c3c(O)cc(O[C@@H]4O[C@H](CO[C@@H]5O[C@@H](C)[C@H](O)[C@@H](O)[C@@H]5O)[C@@H](O)[C@H](O)[C@@H]4O)cc3O2)cc1O,inactive
8,COc1cccc([C@@H](C)NCCCc2ccccc2Cl)c1,inactive
9,CC=C(C(=CC)c1ccc(O)cc1)c1ccc(O)cc1,inactive
10,CN1CCC(CNc2ccc3ncc(-c4cccc(OC(F)(F)F)c4)n3n2)CC1,23.5 µM (active)
11,CN(CCOc1ccc(NS(C)(=O)=O)cc1)CCc1ccc(NS(C)(=O)=O)cc1,inactive
12,O=C(O)Cc1cccc(OCCCN(Cc2cccc(C(F)(F)F)c2Cl)CC(c2ccccc2)c2ccccc2)c1,inactive
13,Cc1cn[nH]c1,inactive
14,CC(C)NCC(O)c1ccc(NS(C)(=O)=O)cc1 (stereo not given),inactive
15,CCOC(=O)c1c(C)n(C)c2ccc(O)cc12,inactive
16,Cn1cc(-c2ccc3ncc(Cc4ccc5ncccc5c4)n3n2)cn1,inactive
17,OCCN1C[C@H](O)[C@@H](O)[C@H](O)[C@@H]1CO,0.105 µM (active)
18,C=C1C(=O)OC2C=C(C)CCC=C(C)CCC12 (stereo not given),inactive
19,Fc1ccc(Cl)cc1-c1nc(Nc2ccncc2)c2nccnc2n1,inactive
20,CC(=O)O[C@]1(C(C)=O)CC[C@H]2[C@@H]3C=C(Cl)C4=CC(=O)[C@@H]5C[C@H]5[C@]4(C)[C@@H]3CC[C@@]21C,0.59 µM (active)

row,SMILES,Potency
1,COc1cc2nccc(Oc3ccc(NC(=O)C4(C(=O)Nc5ccc(F)cc5)CC4)cc3)c2cc1OC,inactive
2,NCCS(=O)(=O)O,inactive
3,CC1CCN(c2cc(N3CCN(C)CC3)ccc2NC(=O)c2cc(C#N)c[nH]2)CC1,inactive
4,Cc1ccc(NC(=O)c2cccc(N(C)C)c2)cc1NC(=O)c1ccc(O)cc1,inactive
5,CN(C)c1ccc2nc3ccc(=[N+](C)C)cc-3sc2c1,8.33 µM (active)
6,Cn1cnc(=N)c2[nH]cnc21,7.43 µM (active)
7,O=C(N[C@H](CO)[C@H](O)c1ccc([N+](=O)[O-])cc1)C(Cl)Cl,inactive
8,Cn1cc(-c2cnn3c(N)c(Br)c([C@H]4CCCNC4)nc23)cn1,2.09 µM (active)
9,Cc1nnc(NS(=O)(=O)c2ccc(N)cc2)s1,9.35 µM (active)
10,CCCCN(CCCC)CCC(O)c1cc2c(Cl)cc(Cl)cc2c2cc(C(F)(F)F)ccc12 (stereo not given),inactive
11,C[C@]12CCC(=O)C=C1[C@@H]1CC1[C@H]1[C@H]3[C@@H]4C[C@H]4[C@@]4(CCC(=O)O4)[C@@]3(C)CC[C@H]12 (stereo not given in full),inactive
12,CN(C1CCc2c(c3ccccc3n2CC(=O)O)C1)S(=O)(=O)c1ccc(F)cc1 (stereo not given),7.43 µM (active)
13,COc1cc(Nc2c(C#N)cnc3cc(OCCCN4CCN(C)CC4)c(OC)cc23)c(Cl)cc1Cl,7.43 µM (active)
14,C[Se]CCC(N)C(=O)O (stereo not given),inactive
15,O=C1C[C@@H](c2ccc(O)cc2)Oc2cc(O)cc(O)c21,inactive
16,C=CC(=O)N1CCc2ccc(-n3c(=O)ccc4cnc5ccc(-c6cnn(C)c6)cc5c43)cc21,7.43 µM (active)
17,Cc1ccccc1C(C(=O)NC1CCCCC1)N(C(=O)CNc1ccc(C#N)cc1)c1cccc(F)c1 (stereo not given),inactive
18,COc1ccc2c(c1)c(CC(=O)OCC(=O)O)c(C)n2C(=O)c1ccc(Cl)cc1,inactive
19,C=C1c2cccc(O)c2C(O)=C2C(=O)[C@@]3(O)C(O)=C(C(N)=O)C(=O)[C@@H](N(C)C)[C@@H]3[C@@H](O)[C@H]12,inactive
20,CC[C@H](C)C(=O)O[C@H]1C[C@@H](C)C=C2C=C[C@H](C)[C@H](CC[C@@H]3C[C@@H](O)CC(=O)O3)[C@H]21,inactive
